High-throughput results as filed in PubChem.
PAFAH1B3 FP inh: PAFAH1B3 enzyme inhibitors, primary screen, biochemical, fluorescence polarization, human; 0.28% of 340,000 active; AID 492972, 2010; inhibition, % at 3.39 µM; Platelet-activating factor acetylhydrolase IB subunit alpha1 (Homo sapiens), Q15102; recombinant PAFAH1B3, FP-rhodamine probe;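 active = inhibition above the screen-wide average of all tested compounds plus 3 SD, cut at about 25% in these data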;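 note: 0% = enzyme with DMSO only and 100% = wells lacking PAFAH1B3 protein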
Target sequence (Q15102 whole entry, looked up): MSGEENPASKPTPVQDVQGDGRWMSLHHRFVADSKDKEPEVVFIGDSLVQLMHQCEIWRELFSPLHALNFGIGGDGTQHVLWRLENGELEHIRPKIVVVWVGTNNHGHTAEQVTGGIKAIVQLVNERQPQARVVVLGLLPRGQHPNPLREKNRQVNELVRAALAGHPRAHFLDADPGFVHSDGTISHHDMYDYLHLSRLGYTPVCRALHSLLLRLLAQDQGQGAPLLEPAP
PAFAH2 inh: PAFAH2 enzyme inhibitors, primary screen, biochemical, fluorescence polarization, human; 0.99% of 340,000 active; recombinant PAFAH2, FP-rhodamine activity probe; inhibition, % at 3.39 µM;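 active = inhibition above the mean over all tested compounds plus 3 SD, cut at about 30% in these data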;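 note: inhibitors block probe labeling of enzyme so polarization drops; 0% = enzyme with DMSO and 100% = wells lacking PAFAH2 protein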
rCAG binder: binders of r(CAG) RNA repeats, primary screen, biochemical, fluorescence | inhibition, % at 3 µM | 1.3% of 370,000 active | AID 651821, 2012 | r(CAG) RNA repeat, TO-PRO-1 dye displacement fluorescence;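 active = inhibition above the plate cutoff, the mean of all test compounds on that plate plus 3 SD, cut at about 35% in these data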;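 note: 0% = DMSO alone and 100% = 100 µM mitoxantrone as full dye displacement; higher means more dye released from RNA so lower well fluorescence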
ZTA DNA inh: counter-screen for EBNA-1 inhibitors: inhibitors of Epstein-Barr virus ZTA; 0.15% of 320,000 active; P03206; inhibition, % at 11 µM; ZTA-DNA binding, fluorescence polarization; in the data active = inhibition above about 33%
Target sequence (P03206 whole entry, looked up): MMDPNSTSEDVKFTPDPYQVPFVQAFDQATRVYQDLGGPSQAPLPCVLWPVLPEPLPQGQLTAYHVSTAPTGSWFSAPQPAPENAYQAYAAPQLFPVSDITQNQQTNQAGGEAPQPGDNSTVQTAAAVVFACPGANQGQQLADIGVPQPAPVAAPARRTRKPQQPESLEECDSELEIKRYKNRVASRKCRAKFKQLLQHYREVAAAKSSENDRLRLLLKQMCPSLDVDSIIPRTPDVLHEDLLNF
EBNA-1 inhibitor: EBNA-1 DNA-binding inhibitors, primary screen, biochemical, fluorescence polarization; inhibition, % at 14.8 µM; 0.34% of 300,000 active; in the data active = inhibition above about 28%
PAFAH1B2 inh: PAFAH1B2 enzyme inhibitors, primary screen, biochemical, fluorescence polarization, human; recombinant PAFAH1B2, FP-rhodamine activity probe; inhibition, % at 3.39 µM; 1.2% of 340,000 active; AID 492953, 2010;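 active = inhibition above the mean of all tested compounds plus 3 SD, cut at about 24% in these data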;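 note: 0% = enzyme with DMSO and 100% = wells lacking PAFAH1B2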
rCAG binder conf: small molecules binding CAG repeat RNA – biochemical, fluorescence, confirmation. 70% of 4,300 active. r(CAG) RNA repeat, TO-PRO-1 dye displacement fluorescence. shares compounds with rCAG binder. inhibition, % at 3 µM;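 active = inhibition above a per-plate cutoff, the mean inhibition of sample wells plus 3 SD, cut at about 35% in these data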;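 note: loss of TO-PRO-1 fluorescence as compound displaces dye from 1x1 AA loop RNA; 0% = DMSO only wells and 100% = 100 µM mitoxantrone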
dCAG dye counter: displacement of TO-PRO-1 from CAG DNA duplex, counter-screen for rCAG RNA repeat binder project, biochemical, fluorescence, TO-PRO-1 dye, d(CAG) DNA oligo | shares compounds with rCAG binder | 94% of 4,300 active | inhibition, % at 3 µM | d(CAG) DNA oligo TO-PRO-1 dye displacement;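 active = inhibition above its plate's cutoff, the mean test-well inhibition plus 3 SD, cut at about 4.8% in these data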;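 note: 0% = DNA dye mix with DMSO and 100% = 100 µM mitoxantrone; hits displace the dye from DNA and so lower well fluorescence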
dCAG dye DR: inhibitors of DNA CAG/GTC TO-PRO-1 complex, dose response, counter-screen for rCAG RNA repeat binder project, biochemical, fluorescence, TO-PRO-1 dye | DNA CAG/GTC duplex TO-PRO-1 dye displacement fluorescence | IC50, µM | shares compounds with rCAG binder | AID 686960, 2013 | 20% of 250 active; in the data active = IC50 below about 10 µM
An asterisk follows results filed as active; i = inactive; / = no result shown. Most compounds without a hit are left out; they make up all but 2.9% or so of the library.

SMILES	PAFAH1B3 FP inh	PAFAH2 inh	rCAG binder	ZTA DNA inh	EBNA-1 inhibitor	PAFAH1B2 inh	rCAG binder conf	dCAG dye counter	others
C=CCN1C(=O)[C@@H](CC(=O)NCCCC)[C@]2(C(=O)OCC)CCCCC/C=C/12	/	/	0	/	/	/	/	/
O=C(O)c1cc(S(=O)(=O)Nc2ccc(OCc3ccccc3)cc2)ccc1Br	9	-2	45*	22	8	38*	28	7.5*
CS(=O)(=O)c1ccc(OC[C@@H](O)CN2CCC(C(O)(c3ccccc3)c3ccccc3)CC2)cc1	/	/	-2	/	/	/	/	/
CC(C)(C)OC(=O)NCCc1nc(NC(=O)OCc2ccccc2)sc1C(=O)O	/	/	10	/	/	/	/	/
Cc1onc(-c2ccc(Cl)cc2)c1-c1ccn(S(=O)(=O)c2ccccc2)n1	/	/	3	/	/	/	/	/
Cc1ccc(NC(=O)CSc2nnc(-c3cccnc3)n2-c2ccc(C)cc2)cc1	0	0	-1	0	0	-2	/	/
O=S(=O)(c1ccc(S(=O)(=O)n2cnc3ccccc32)cc1)N1CCCCCC1	2	0	6	1	-2	11	/	/
O=C(NC1CCCCN(Cc2cccc(Cl)c2)C1=O)c1ccc(F)cc1 (stereo not drawn)	/	/	-1	/	/	/	/	/
CC1(C)NC(=O)N(CC(=O)OCC(=O)c2ccc(Cl)s2)C1=O	3	4	2	/	/	2	/	/
CCCCNC(=O)C[C@H]1C[C@@]2(C(=O)OC)C(=C[C@H](COCc3ccccc3)O[C@@H]2C)N(Cc2cccc3ccccc23)C1=O	/	/	9	/	/	/	/	/
O=c1cc(-c2c(O)c3ccccc3n(Cc3ccccc3)c2=O)[nH][nH]1	6	18	47*	15	-6	19	22	8.3*
COc1ccccc1NS(=O)(=O)c1cc([N+](=O)[O-])ccc1N/N=C/c1c(C)[nH]c2ccccc12	6	-11	23	-1	2	-3	/	/
Cc1ccc([N+](=O)[O-])cc1S(=O)(=O)Nc1cccc(S(=O)(=O)Nc2ccccc2C(=O)O)c1	10	11	46*	/	/	12	38*	9.3*
CC1(C(=O)NS(=O)(=O)Cc2cccc(Cl)c2)CCN1C(=O)Cc1ccc(-c2ccccc2)cc1 (stereo not drawn)	/	/	72*	/	/	/	70*	29*	dCAG dye DR=i
O=C(O)CCN1C(=O)c2ccc(NC(=O)c3ccco3)cc2C1=O	2	4	0	9	0	4	/	/
CC1(C(=O)NS(=O)(=O)Cc2cccc(Cl)c2)CCN1C(=O)C1(c2ccc(Cl)cc2)CC1 (stereo not drawn)	/	/	54*	/	/	/	45*	11*
CCOC(=O)[C@@]12CCCC=C1N(CCc1ccc(Cl)cc1)C(=O)[C@H]2CC(=O)NCCc1ccccc1OC	/	/	5	/	/	/	/	/
CCc1ccc(NC(=S)N(Cc2cccc(Br)c2)CC2CCC(C(=O)O)CC2)cc1 (stereo not drawn)	2	2	42*	9	-1	4	53*	18*
O=C1C(Cl)=C(NS(=O)(=O)c2ccc([N+](=O)[O-])cc2)C(=O)c2ccccc21	24	17	38*	11	-2	22	24	5.3*
CC12/C(=N/O)C3C4CC5C3/C(=N/O)C1C5C42 (stereo not drawn)	-4	3	-1	-5	-6	1	/	/
O=C(O)c1cccc(S(=O)(=O)Nc2ccc(OCc3ccccc3)cc2)c1	4	-3	41*	-9	-9	58*	17	4
Cc1ccc(Cl)cc1N1CCN(C(=O)Cc2c(C(=O)O)[nH]c3ccc(Cl)cc23)CC1	0	3	74*	20	6	5	84*	55*
COC(=O)[C@]12C[C@H](CC(=O)NCc3ccc(OC)c(OC)c3)C(=O)N(Cc3ccco3)C1=C[C@H](COCc1ccccc1)O[C@@H]2C	/	/	7	/	/	/	/	/
Cc1ccc(CNC(=O)C2CC(c3ccccc3C(F)(F)F)=NO2)o1 (stereo not drawn)	-5	3	38*	-5	1	-2	5	3
CCCCNC(=O)C1(C(C)=O)CC(C(=O)OCC)=NO1 (stereo not drawn)	/	/	0	/	/	/	/	/
SMILES	PAFAH1B3 FP inh	PAFAH2 inh	rCAG binder	ZTA DNA inh	EBNA-1 inhibitor	PAFAH1B2 inh	rCAG binder conf	dCAG dye counter	others
CCc1ccc(-c2n[nH]nc2C2=CC(=O)C[C@H](c3ccc(F)cc3)C2)cc1	/	/	37*	/	/	/	42*	11*
N#Cc1ccc(/C=C2\CC3(OC(=O)C4CCCC4)CCCN2C3)cc1 (stereo not drawn)	/	/	2	/	/	/	/	/
O=C(COc1ccc2c(c1)oc(=O)c1ccccc12)NC(Cc1ccc(Cl)cc1)C(=O)O (stereo not drawn)	6	6	56*	0	-12	6	56*	19*
Cc1ccc(S(=O)(=O)NNC(=O)c2ccccc2O)cc1	-8	10	0	-2	10	6	/	/
O=C(Oc1nsnc1N1CCOCC1)N1CCCCC1	7	8	-2	-6	3	-2	/	/
CC(=O)c1ccc(OCc2nnn(CC(=O)NS(=O)(=O)c3ccc(C)cc3)c2-c2ccccc2)cc1	/	/	62*	/	/	/	68*	20*
COc1ccccc1NC(=O)COC(=O)c1c(NC(C)=O)sc(C)c1C	/	/	3	/	/	/	/	/
COC(=O)[C@H](C(C)C)N1Cc2nnn(CC3CCCCC3)c2-c2ccccc2S1(=O)=O	/	/	-2	/	/	/	/	/
CCOC(=O)c1ccc(NC(=O)c2cc(S(=O)(=O)N3CCOCC3)ccc2O)cc1	4	6	49*	-11	-1	6	40*	9.2*
CC(C)C1Nc2c(O)cc(Cl)c([N+](=O)[O-])c2C2C=CCC21 (stereo not drawn)	-3	19	37*	/	/	42*	17	4
O=S(=O)(O)c1cc(O)c(N=Nc2ccc(O)cc2O)c2ccccc12	90*	90*	65*	/	/	87*	94*	67*
Cc1noc(NS(=O)(=O)c2ccc(NC(=O)C(CC(C)C)N3C(=O)c4ccccc4C3=O)cc2)c1C (stereo not drawn)	1	-1	63*	14	0	3	45*	15*
COc1cc(/C=N/Nc2nc(C)nc3c2cnn3-c2ccccc2)ccc1O	5	9	41*	/	/	28*	27	9.7*
